Laboratory results from PubChem BioAssay AID1159580 (chemical genetic matrix, 2015).
The whole screen tested about 5,500 compounds, of which about 2,000 (36%) were called active. About 18% were inconclusive and are not listed. Cut-off read from the data, not from the text of the source: active = normalized growth mostly below about 0.91 (no sharp cut-off); inconclusive = no clear call, values can overlap the other calls; inactive = mostly above about 0.92. The list shows a part of the results.

Test: chemical genetic growth profiling, strain panel (AID 1159580);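 note: tested at 20 µM; growth read once vehicle control cultures reached saturation at 30 °C; 1 = growth at the plate median or of vehicle wells; lower values mean less growth of the strain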
Conditions: S. cerevisiae deletion strains, growth OD
[1] = locus YAR019C, strain CDC15, hits give low values
[2] = locus YBL105C, strain PKC1, hits give low values
[3] = locus YBR135W, strain CKS1, hits give low values
[4] = locus YBR136W, strain MEC1, hits give low values
[5] = locus YBR160W, strain CDC28, hits give low values
[6] = locus YDL017W, strain CDC7, hits give low values
[7] = locus YDL028C, strain MPS1, hits give low values
[8] = locus YDL101C, strain DUN1, hits give low values
[9] = locus YDL108W, strain KIN28, hits give low values
[10] = locus YDL132W, strain cdc53, hits give low values
[11] = locus YDL214C, strain PRR2, hits give low values
[12] = locus YDR052C, strain DBF4, hits give low values
[13] = locus YDR054C, strain cdc34, hits give low values
[14] = locus YDR226W, strain ADK1, hits give low values
[15] = locus YDR477W, strain SNF1, hits give low values
[16] = locus YER123W, strain YCK3, hits give low values
[17] = locus YER133W, strain GLC7, hits give low values
[18] = locus YFL009W, strain cdc4, hits give low values
[19] = locus YFL029C, strain CAK1, hits give low values
[20] = locus YFR003C, strain YPI1, hits give low values
[21] = locus YFR019W, strain FAB1, hits give low values
[22] = locus YFR028C, strain CDC14, hits give low values
[23] = locus YGR040W, strain KSS1, hits give low values
[24] = locus YGR052W, strain FMP48, hits give low values
[25] = locus YGR092W, strain DBF2, hits give low values
[26] = locus YHR030C, strain SLT2, hits give low values
[27] = locus YHR079C, strain IRE1, hits give low values
[28] = locus YHR082C, strain KSP1, hits give low values
[29] = locus YHR205W, strain SCH9, hits give low values
[30] = locus YIL147C, strain SLN1, hits give low values
[31] = locus YJL095W, strain BCK1, hits give low values
[32] = locus YJL128C, strain PBS2, hits give low values
[33] = locus YJL157C, strain FAR1, hits give low values
[34] = locus YJR016C, strain ILV3, hits give low values
[35] = locus YJR066W, strain TOR1 (second series), hits give low values
[36] = locus YJR066W, strain TOR1, hits give low values
[37] = locus YKL048C, strain ELM1, hits give low values
[38] = locus YKL067W, strain YNK1, hits give low values
[39] = locus YKL101W, strain HSL1, hits give low values
[40] = locus YKL193C, strain SDS22, hits give low values
[41] = locus YKL203C, strain TOR2, hits give low values
[42] = locus YLR113W, strain HOG1, hits give low values
[43] = locus YLR133W, strain CKI1, hits give low values
[44] = locus YLR403W, strain SFP1, hits give low values
[45] = locus YML070W, strain DAK1, hits give low values
[46] = locus YMR001C, strain CDC5, hits give low values
[47] = locus YMR205C, strain PFK2 (second series), hits give low values
[48] = locus YMR277W, strain FCP1, hits give low values
[49] = locus YNL006W, strain LST8, hits give low values
[50] = locus YNL020C, strain ARK1, hits give low values
[51] = locus YNL161W, strain CBK1, hits give low values
[52] = locus YNL183C, strain NPR1, hits give low values
[53] = locus YNL207W, strain RIO2, hits give low values
[54] = locus YNL222W, strain SSU72, hits give low values
[55] = locus YNL307C, strain MCK1 (second series), hits give low values
[56] = locus YOL078W, strain AVO1, hits give low values
[57] = locus YOL136C, strain PFK27, hits give low values
[58] = locus YOR061W, strain CKA2, hits give low values
[59] = locus YOR119C, strain RIO1, hits give low values
[60] = locus YOR231W, strain MKK1, hits give low values
[61] = locus YOR329C, strain SCD5, hits give low values
[62] = locus YPL031C, strain PHO85, hits give low values
[63] = locus YPL153C, strain RAD53, hits give low values
[64] = locus YPL204W, strain HRR25, hits give low values
[65] = locus YPL209C, strain IPL1, hits give low values
[66] = locus YPL256C, strain CLN2, hits give low values
[67] = locus YPR025C, strain CCL1, hits give low values
[68] = locus YPR106W, strain ISR1, hits give low values
[69] = locus YPR111W, strain DBF20, hits give low values
[70] = strain NNK1, hits give low values
[71] = strain TSCII, hits give low values

Measured: normalized growth

Cc1nnsc1C(=O)NNc1c(Cl)cccc1Cl
inactive: [1] 0.975 | [2] 0.974 | [3] 0.976 | [4] 0.977 | [5] 0.973 | [6] 0.979 | [7] 0.978 | [8] 0.993 | [9] 0.981 | [10] 0.982 | [11] 0.951 | [12] 0.985 | [13] 0.982 | [14] 0.986 | [15] 0.959 | [16] 0.933 | [17] 0.97 | [18] 0.98 | [19] 0.972 | [20] 0.98 | [21] 0.958 | [22] 0.981 | [23] 0.926 | [24] 1.02 | [25] 0.952 | [26] 1.02 | [27] 0.982 | [28] 1.02 | [29] 0.942 | [30] 0.981 | [31] 0.992 | [32] 0.926 | [33] 0.939 | [34] 0.984 | [35] 0.926 | [36] 1.05 | [37] 0.958 | [38] 0.948 | [39] 0.905 | [40] 0.98 | [41] 1.02 | [43] 0.939 | [44] 0.935 | [45] 0.927 | [46] 0.978 | [47] 0.941 | [48] 0.98 | [49] 0.993 | [50] 0.946 | [51] 0.979 | [52] 0.983 | [53] 0.988 | [54] 0.973 | [55] 0.948 | [56] 0.978 | [57] 0.927 | [58] 0.927 | [59] 1.01 | [60] 0.925 | [61] 0.977 | [62] 0.971 | [63] 0.949 | [64] 0.952 | [65] 0.973 | [66] 0.921 | [67] 0.975 | [68] 0.965 | [69] 0.976 | [70] 0.978 | [71] 0.977
active: [42] 0.844

Cc1cc(NNC(=O)c2ccccc2Cl)nc2c1c(C)nn2C
inactive: [1] 0.994 | [2] 0.989 | [3] 0.979 | [4] 0.979 | [5] 0.983 | [6] 0.987 | [7] 0.978 | [8] 0.994 | [9] 0.978 | [10] 0.978 | [11] 0.951 | [12] 0.99 | [13] 0.993 | [14] 0.976 | [15] 0.978 | [16] 0.938 | [17] 0.96 | [18] 0.98 | [19] 0.993 | [20] 0.987 | [21] 0.95 | [22] 0.973 | [23] 0.958 | [24] 1.01 | [25] 0.974 | [26] 1.07 | [27] 1.08 | [28] 1.05 | [29] 0.953 | [30] 0.984 | [31] 0.968 | [32] 0.966 | [33] 0.972 | [34] 0.988 | [35] 0.926 | [36] 1.08 | [37] 0.964 | [38] 0.958 | [39] 0.941 | [40] 0.985 | [41] 1.06 | [42] 0.93 | [43] 0.951 | [44] 0.968 | [45] 0.956 | [46] 0.992 | [47] 0.97 | [48] 0.986 | [49] 0.982 | [50] 0.973 | [51] 0.98 | [52] 1.03 | [53] 0.985 | [54] 0.989 | [55] 0.973 | [56] 0.978 | [57] 0.905 | [58] 0.94 | [59] 1.04 | [60] 0.978 | [61] 0.989 | [62] 0.97 | [63] 0.987 | [64] 0.945 | [65] 0.993 | [66] 1.05 | [67] 0.993 | [68] 0.999 | [69] 0.993 | [70] 0.998 | [71] 0.98

Cc1cc(C(=O)NNc2ccc(F)cc2F)no1
inactive: [1] 0.972 | [2] 0.967 | [3] 0.971 | [4] 0.969 | [5] 0.964 | [6] 0.972 | [7] 0.977 | [8] 0.959 | [9] 0.973 | [10] 0.984 | [11] 0.938 | [12] 0.963 | [13] 0.952 | [14] 0.963 | [15] 0.95 | [16] 0.822 | [17] 0.957 | [18] 0.974 | [19] 0.956 | [20] 0.974 | [21] 0.899 | [22] 0.961 | [23] 0.93 | [24] 0.995 | [25] 0.861 | [26] 0.923 | [27] 0.948 | [28] 1.01 | [29] 0.962 | [30] 0.971 | [31] 0.955 | [32] 0.965 | [33] 0.931 | [34] 0.974 | [35] 0.879 | [36] 0.998 | [37] 0.95 | [38] 0.953 | [39] 0.955 | [40] 0.976 | [41] 1.01 | [42] 0.932 | [43] 0.93 | [44] 0.934 | [45] 0.912 | [46] 0.969 | [47] 0.972 | [48] 0.975 | [49] 0.988 | [50] 0.953 | [51] 0.963 | [52] 0.979 | [53] 0.962 | [54] 0.959 | [55] 0.908 | [56] 0.967 | [57] 0.937 | [58] 0.822 | [59] 1.01 | [60] 0.921 | [61] 0.967 | [62] 0.939 | [63] 0.923 | [64] 0.925 | [65] 0.96 | [66] 0.934 | [67] 0.968 | [68] 0.962 | [69] 0.963 | [70] 0.979 | [71] 0.964

Cc1nnsc1C(=O)Nc1cc(C(F)(F)F)cc(C(F)(F)F)c1
inactive: [1] 0.956 | [2] 0.957 | [3] 0.953 | [4] 0.958 | [5] 0.962 | [6] 0.958 | [7] 0.959 | [8] 0.964 | [9] 0.958 | [10] 0.95 | [11] 0.987 | [12] 0.966 | [13] 0.951 | [14] 0.955 | [15] 0.995 | [16] 1 | [17] 1.01 | [18] 0.948 | [19] 0.958 | [20] 0.955 | [21] 0.987 | [22] 0.964 | [23] 1 | [24] 1.02 | [25] 0.974 | [26] 1 | [27] 0.908 | [28] 1.07 | [29] 0.846 | [30] 0.957 | [31] 0.946 | [32] 0.957 | [33] 1.01 | [34] 0.956 | [35] 0.976 | [36] 1.1 | [37] 0.993 | [38] 0.977 | [39] 0.961 | [40] 0.947 | [41] 1.06 | [42] 0.961 | [43] 0.991 | [44] 0.941 | [45] 0.997 | [46] 0.962 | [47] 0.984 | [48] 0.951 | [49] 0.964 | [50] 0.985 | [51] 0.957 | [52] 1.05 | [53] 0.954 | [54] 0.961 | [55] 0.992 | [56] 0.951 | [57] 0.985 | [58] 0.996 | [59] 1.05 | [60] 1.03 | [61] 0.966 | [62] 1 | [63] 0.989 | [64] 0.99 | [65] 0.961 | [66] 0.864 | [67] 0.967 | [68] 0.948 | [69] 0.943 | [70] 0.925 | [71] 0.954
